Experimental data published in PubChem BioAssay (NCI).
Compounds without any hit were thinned out: in the full panel of roughly 79,000, 15% have a hit. Activity calls are given as the source filed them. Cut-off read from the data, not from the text of the source: active = growth inhibition above about 70%; inactive = the rest.

How the values were obtained:
[1] = NCI Yeast Anticancer Drug Screen. Data for the rad50 strain (AID 155);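 note: 0% = growth of vehicle-only cultures of the same strain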; conditions: S. cerevisiae rad50 strain growth inhibition, stronger effect = higher value
Outline: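 Vehicle-treated cultures provide the reference for the growth inhibition reported for compound-exposed, repair-deficient yeast.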

[2] = NCI Yeast Anticancer Drug Screen. Data for the mec2-1 strain (AID 157); conditions: S. cerevisiae mec2-1 strain, stronger effect = higher value
Outline: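 Compounds were applied to mec2-1 yeast cells. Their growth was then compared with that of vehicle-treated cultures to give growth inhibition.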

[3] = NCI Yeast Anticancer Drug Screen. Data for the sgs1 mgt1 strain (AID 161);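 note: 0% = growth of cultures given vehicle only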; conditions: S. cerevisiae sgs1 mgt1 strain, stronger effect = higher value
Outline: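 Growth of a repair-deficient yeast mutant was monitored after compound treatment and expressed as inhibition relative to vehicle-treated cultures.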

[4] = NCI Yeast Anticancer Drug Screen. Data for the cln2 rad14 strain (AID 165);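 note: 0% = growth equal to vehicle treated cultures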; conditions: S. cerevisiae cln2 rad14 strain, stronger effect = higher value
Outline: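 Strain: cln2 rad14 yeast, altered in cell cycle control and DNA damage repair. Read-out: growth inhibition vs vehicle.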

[5] = NCI Yeast Anticancer Drug Screen. Data for the bub3 strain (AID 167); conditions: S. cerevisiae bub3 mutant strain, stronger effect = higher value
Outline: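 Mutant yeast screening strain plus compound; vehicle-treated cultures serve as the 0% inhibition reference.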

[6] = NCI Yeast Anticancer Drug Screen. Data for the mlh1 rad18 strain (AID 175); conditions: S. cerevisiae mlh1 rad18 strain growth inhibition, stronger effect = higher value
Outline: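 A repair-deficient yeast strain is exposed to test compound, and growth is scored relative to vehicle-treated controls.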

[7] = at 5.0 µM (retest, dose inferred, filed as 0.5)
[8] = at 50.0 µM (retest, dose inferred, filed as 5.0)

Measured: growth inhibition

Nc1ccccc1O.O.O=C(O)C1[O][Sb][O]C1C(=O)O (configuration not stated)
active: [5]; at 50.0 µM 82.4%
inactive: [1]; [7] 19% | [1]; [8] 33% | [1]; at 50.0 µM 55.5% | [2]; [7] 26% | [2]; [8] 23% | [2]; at 50.0 µM 53.5% | [3]; [7] 12% | [3]; [8] 25% | [3]; at 50.0 µM 27.2% | [4]; [7] 10% | [4]; [8] 20% | [4]; at 50.0 µM 33.3% | [5]; [7] 37% | [5]; [8] 61% | [6]; [7] 37% | [6]; [8] 55% | [6]; at 50.0 µM 59.4%

Cc1cc2c(cc1O)C(C)(C)CCC2(C)C
active: [1]; [8] 70% | [2]; [8] 77% | [2]; at 50.0 µM 97.2% | [3]; [8] 78% | [4]; [8] 90% | [5]; [8] 83% | [5]; at 50.0 µM 96.8% | [6]; at 50.0 µM 97.3%
inactive: [1]; [7] 8% | [1]; at 50.0 µM -6.9% | [2]; [7] -1% | [3]; [7] 1% | [3]; at 50.0 µM 47.9% | [4]; [7] 9% | [4]; at 50.0 µM 52.8% | [5]; [7] 0% | [6]; [7] -2% | [6]; [8] 62%

CC([CH2][Hg][Cl])c1ccccc1 (configuration not stated)
active: [1]; [7] 99% | [1]; [8] 99% | [1]; at 50.0 µM 99.3% | [2]; [7] 100% | [2]; [8] 100% | [2]; at 50.0 µM 99.5% | [3]; [7] 100% | [3]; [8] 99% | [3]; at 50.0 µM 99.6% | [4]; [7] 99% | [4]; [8] 99% | [4]; at 50.0 µM 99.5% | [5]; [7] 99% | [5]; [8] 99% | [5]; at 50.0 µM 99.6% | [6]; [7] 100% | [6]; [8] 99% | [6]; at 50.0 µM 99.5%

CCCC(=O)O.CCCC(=O)O.CCCC(=O)O.CCCC(=O)O.[Rh].[Rh]
inactive: [1]; [7] 25% | [1]; [8] 44% | [1]; at 50.0 µM 22% | [2]; [7] 34% | [2]; [8] 61% | [2]; at 50.0 µM 48.5% | [3]; [7] 28% | [3]; [8] 59% | [3]; at 50.0 µM 30.1% | [4]; [7] 42% | [4]; [8] 69% | [4]; at 50.0 µM 43.5% | [5]; [7] 37% | [5]; [8] 64% | [5]; at 50.0 µM 33.7% | [6]; [7] 29% | [6]; [8] 52% | [6]; at 50.0 µM 24.1%

Nc1nc2ncnc(N)c2nc1-c1ccc(N(CCCl)CCCl)cc1
inactive: [1]; [7] -2% | [1]; [8] 46% | [1]; at 50.0 µM 55.7% | [2]; [7] -3% | [2]; [8] 38% | [2]; at 50.0 µM 46% | [3]; [7] -3% | [3]; [8] 54% | [4]; [7] 6% | [4]; [8] 18% | [4]; at 50.0 µM 16.4% | [5]; [7] -1% | [5]; [8] 40% | [5]; at 50.0 µM 13.7% | [6]; [7] -5% | [6]; [8] 35% | [6]; at 50.0 µM 68.8%
active: [3]; at 50.0 µM 85.4%

CC[C@@H](C)[C@@H]1NC(=O)C(NC(=O)C(CC(C)C)N(C)C(=O)C2CCCN2C(=O)C(C)O)C(C)OC(=O)C(Cc2ccc(OC)cc2)N(C)C(=O)C2CCCN2C(=O)C(CC(C)C)NC(=O)C(C)C(=O)C(C(C)C)OC(=O)C[C@H]1O (some centres not stated)
active: [1]; [8] 96% | [1]; at 50.0 µM 81.3% | [2]; [7] 73% | [2]; [8] 99% | [2]; at 50.0 µM 83.5% | [3]; [8] 89% | [3]; at 50.0 µM 83.2% | [4]; [8] 74% | [4]; at 50.0 µM 80.6% | [5]; [8] 72% | [5]; at 50.0 µM 85.2% | [6]; [8] 98% | [6]; at 50.0 µM 79.8%
inactive: [1]; [7] 51% | [3]; [7] 58% | [4]; [7] 43% | [5]; [7] 28% | [6]; [7] 50%

ClCc1ccncc1
inactive: [1]; [7] 38% | [1]; at 50.0 µM 54.9% | [2]; [7] 26% | [2]; [8] 46% | [2]; at 50.0 µM 47.2% | [3]; [7] 55% | [3]; [8] 69% | [3]; at 50.0 µM 69.4% | [4]; [7] 38% | [4]; [8] 57% | [4]; at 50.0 µM 51% | [5]; [7] 31% | [5]; at 50.0 µM 58% | [6]; [7] 25% | [6]; [8] 66% | [6]; at 50.0 µM 57.6%
active: [1]; [8] 73% | [5]; [8] 73%

O=[As]c1cccc2ccccc12 (configuration not stated)
active: [1]; [7] 99% | [1]; [8] 99% | [1]; at 50.0 µM 99.3% | [2]; [7] 100% | [2]; [8] 100% | [2]; at 50.0 µM 99.6% | [3]; [7] 99% | [3]; [8] 99% | [3]; at 50.0 µM 99.7% | [4]; [7] 100% | [4]; [8] 99% | [4]; at 50.0 µM 99.2% | [5]; [7] 99% | [5]; [8] 99% | [5]; at 50.0 µM 99.3% | [6]; [7] 99% | [6]; [8] 99% | [6]; at 50.0 µM 99.3%

CCC[CH2][Sn]1([CH2]CCC)[O]C(=O)c2cccnc2[S]1
inactive: [1]; [7] 40% | [2]; [7] 38% | [3]; [7] 55% | [4]; [7] 31% | [4]; at 50.0 µM 62.5% | [5]; [7] 44% | [6]; [7] 51%
active: [1]; [8] 95% | [1]; at 50.0 µM 78.4% | [2]; [8] 97% | [2]; at 50.0 µM 78.3% | [3]; [8] 97% | [3]; at 50.0 µM 77% | [4]; [8] 94% | [5]; [8] 97% | [5]; at 50.0 µM 83.5% | [6]; [8] 97% | [6]; at 50.0 µM 79.8%
